Results with a measured potency or affinity are listed apart. Records with an inconclusive call do not appear. Unmarked numbers belong to inactive results. Calls of active or inactive are those of the source.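 The calls were made as follows, unless noted: active = signal drop whose fitted half-maximal concentration is at most twice the top valid dose, in every test run; inconclusive = mixed calls across runs, poor fit, or flat 30 to 70% inhibition; inactive = wrong direction, flat within 30%, or potency beyond limit.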
What was measured:
[1] = RMG-1 ovarian cancer cell viability loss – cherry-pick, dose response (AID 687029);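 also: cells exposed to compound for 96 hours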
[2] = CMV-driven luciferase expression suppression in HEK293 – cell-based, luminescence, dry powder, counter-screen for Pax8 inhibitor project, dose response (AID 743020;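 active = signal-lowering compounds whose fitted half-maximal concentration is at or below twice the top tested dose in every run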;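 also: HEK293 cells stably expressing the CMV luciferase reporter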)
[3] = general cell-killing toxicity readout – plate reader, dry powder samples, cytotoxicity control for PAX8 inhibitor project, dose response (AID 743021; call rule not given here)

Structure (SMILES)	outcome [1]	outcome [2]	outcome [3]
CS(=O)(=O)c1ccc(C(=O)OCC(=O)NCc2cccs2)cc1[N+](=O)[O-]	inactive	inactive	
Cc1cccc(-n2ncc(Cl)c(Cl)c2=O)c1	inactive	inactive	
COc1cccc(/C=N/Nc2nc(Nc3ccc([N+](=O)[O-])cc3)nc(N3CCCC3)n2)c1O	inactive	inactive	
O=C(NCCc1ccccc1)C(c1cccs1)N(C(=O)CCl)c1ccc(Cl)cc1 (stereo unspecified)	inactive	inactive	
CC(C)Nc1ccc(Nc2ccnc3cc4ccccc4cc23)cc1	inactive	inactive	
Cc1ccc(S(=O)(=O)c2ncccc2[N+](=O)[O-])cc1	inactive	inactive	
COc1ccc(C(=O)O/N=C(\N)c2ccccn2)cc1	inactive	inactive	
C/C(=N\NC(=O)c1n[nH]c2c1CCC2)c1cccs1	inactive	inactive	
C=C1C(=O)[C@]23C[C@H]1CCC2[C@@]1(C)C(C[C@@H]3O)[C@](C)(C(=O)OC)CC[C@@H]1O (stereo partly specified)	inactive	inactive	
Cc1nc2c(=O)n(C)c(=O)n(C)c2nc1Cl	inactive	inactive	
CCOc1ccc(NC(=O)Nc2cccc(C(=O)O)c2)cc1	inactive	inactive	
O=C(CCl)N=c1sccn1Cc1ccc(Cl)cc1Cl	inactive	inactive	
COC(=O)C1=C(C)N(Cc2ccc(C(F)(F)F)cc2)C(=NCc2ccccc2)NC1c1cccc(F)c1 (stereo unspecified)	inactive	inactive	
COc1ccc(OC)c(N(CCN2C(=O)c3ccccc3C2=O)C(=O)CCl)c1	inactive	inactive	
COc1ccc(Oc2ccc(/C=C/C(=O)c3cccc(OC)c3)cc2[N+](=O)[O-])cc1	inactive	inactive	
Cc1ccc(C(=O)O/N=C(\N)c2ccccn2)cc1	inactive	inactive	
CC(C)c1ccc(-c2nc3ccccc3s2)cc1	inactive	inactive	
Cc1ccc(C(=O)Nc2cnc3ccccc3c2)cc1	inactive	inactive	
CN1C(=O)/C(=C\C(=O)c2cccs2)c2ccccc21	inactive	inactive	inactive
COc1ccc(/C=C2\CN(Cc3ccccc3)C/C(=C\c3ccc(OC)cc3OC)C2=O)c(OC)c1	inactive	inactive	
O=C(CCc1ccc(S(=O)(=O)NCc2ccccc2)cc1)NCc1cccnc1	inactive	inactive	inactive
OC(c1cc(-c2ccc(C(F)(F)F)cc2)nc(C(F)(F)F)c1)C1CCCCN1 (stereo unspecified)	inactive	inactive	
C(=C\c1ccc(C2[C@@H]3CN(Cc4ccc5c(c4)OCO5)C[C@H]2N3)cc1)/c1ccccc1 (stereo partly specified)	inactive	inactive	
CCOC(=O)c1c2c(n(Cc3ccccc3)c1C)C(=O)C(=O)c1ccccc1-2	inactive	inactive	
COc1cc2c(c(OC)c1OC)-c1ccc(OC)c(=O)cc1C(NC(C)=O)CC2 (stereo unspecified)	inactive	inactive	inactive
C#CC(=O)N(c1ccc(OC)cc1OC)C(C(=O)NC1CCCC1)c1cccs1 (stereo unspecified)	inactive	inactive	

Structure (SMILES)	outcome [1]	outcome [2]	outcome [3]
COc1cccc(N2CCN(c3ncnc4c3cnn4-c3ccc(C)cc3C)CC2)c1	inactive	inactive	
CCC[C@@H](CN[C@@H](CNC)[C@H](C)CC)NCC1CCC(C(C)(C)C)CC1 (stereo partly specified)	inactive	inactive	
CC(=O)N(C1=C(Cl)C(=O)c2ccccc2C1=O)C1CCCCC1	inactive	inactive	
COc1ccc(N(Cc2cc3cc(OC)ccc3[nH]c2=O)S(=O)(=O)c2ccc(NC(C)=O)cc2)cc1	inactive	inactive	
COc1ccccc1N(C(C)=O)C1=C(Cl)C(=O)c2ccccc2C1=O	inactive	inactive	
COc1ccc(CN(C)C[C@H]2OCCCC[C@H](C)Oc3ccc(NC(=O)Nc4ccc(C(F)(F)F)cc4)cc3C(=O)N([C@@H](C)CO)C[C@H]2C)cc1	inactive	inactive	
CCCCCCCN(C(=O)CCl)c1cccc(C)c1	inactive	inactive	
COc1ccc(N2C(=O)CC(Sc3nnnn3-c3ccc(F)cc3)C2=O)cc1 (stereo unspecified)	inactive	inactive	
CC(C)=CCC/C(C)=C/CN1C(=O)N(c2ccc(F)cc2)[C@H]2C[C@@H](c3ccccc3)[C@@H](C)[C@@H](C(=O)N3CCOCC3)C[C@H]21	inactive	inactive	
Cn1c(=O)c([N+](=O)[O-])c(Cl)c2ccccc21	inactive	inactive	inactive
Cc1ccc(C(=O)c2cc([N+](=O)[O-])ccc2N2CCCCC2)c(C)c1	inactive	inactive	inactive
N#Cc1nc(NCC(F)F)nc(Nc2cc(F)cc(F)c2)n1	inactive	inactive	inactive
CC(C)C(=O)N1CCN(c2ccc(NC(=O)c3ccc([N+](=O)[O-])o3)cc2Cl)CC1	inactive	inactive	inactive
Oc1ccc(C[C@H]2CNC(=S)N2CC2CCCN2C[C@H](Cc2ccc(O)cc2)N2C[C@H](Cc3ccc(O)cc3)N(CC3CCCCC3)C2=S)cc1 (stereo partly specified)	inactive	inactive	inactive
COCCN(CC(=O)NC1CCCCC1)C(=O)/C=C/C(=O)c1ccc(OC)cc1O	inactive	inactive	inactive
O=C(Nc1cc(S(=O)(=O)N2CCCCC2)ccc1Cl)c1ccccc1NS(=O)(=O)c1ccc(F)cc1	inactive	inactive	inactive
COc1cccc2c1C(=O)c1c(O)c3c(c(O)c1C2=O)C[C@](O)(C(C)=O)C[C@H]3O[C@@H]1C[C@@H](N)[C@@H](O)[C@@H](C)O1	inactive	inactive	inactive
CNc1ccc(Br)cc(C(=O)/C=C/c2cc(OC)ccc2OC)c1=O	inactive	inactive	inactive
Cc1cc(C)n(-c2nc(NCCN(C)C)c3c4c(sc3n2)CCCC4)n1	inactive	inactive	inactive
C=CCC[C@@H](Cc1ccc(F)cc1)C(=O)OC[C@@H](Cc1c[nH]c2ccccc12)NC(=O)[C@H](CC=C)CC(=O)N(CCO)Cc1ccccc1	inactive	inactive	inactive
Cc1ccc(CCc2nnc(SCC(=O)Nc3cccc(Cl)c3)n2-c2ccccc2)o1	inactive	inactive	inactive
COc1cccc(-c2cnc3c(NC=O)cc(-c4ccc(OC)cc4OC)cn23)c1	inactive	inactive	inactive
CCC(=O)N1CCN(c2ccc(NC(=O)c3ccc([N+](=O)[O-])o3)cc2)CC1	inactive	inactive	inactive
O=c1cc(C(Cl)(Cl)Cl)oc2c1ccc1ccccc12	inactive	inactive	inactive
CCOc1ccc2c(c1)C(C)=CC(C)(C)N2S(=O)(=O)c1ccc(NC(C)=O)cc1	inactive	inactive	inactive

— PubChem BioAssay
